Assay results: PubChem BioAssay (NCI)
Compounds without any hit were thinned out: in the full panel of roughly 83,000, 20% have a hit.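 The test compound was applied at a single concentration to cells in 96-well plates for 48 hours, and percent growth was recorded.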 Activity calls are given as the source filed them. How the source made its calls: active means growth percent below 10; inactive means the rest.

Columns and labels:
Test in all cases: NCI-60 one-dose screen, 48 h (100 = growth as untreated, 0 = no growth, -100 = all killed)
Conditions in all cases: 10 µM unless noted
NCI-H23 lung = test system: NCI-H23 lung
NCI-H226 lung = test system: NCI-H226 lung
NCI-H322M lung = test system: NCI-H322M lung
HOP-62 NSCLC = test system: HOP-62 NSCLC
NCI-H460 lung = test system: NCI-H460 lung
HOP-92 NSCLC = test system: HOP-92 NSCLC
NCI-H522 lung = test system: NCI-H522 lung
A549/ATCC NSCLC = test system: A549/ATCC NSCLC
786-0 renal = test system: 786-0 renal
COLO 205 colon = test system: COLO 205 colon

Measured: growth

Nc1cccc(NC(=O)C(=O)Nc2cccc(N)c2)c1
inactive: NCI-H23 lung 105% | NCI-H226 lung 93.6% | NCI-H322M lung 109% | HOP-62 NSCLC 96.1% | NCI-H460 lung 117% | HOP-92 NSCLC 89.8% | NCI-H522 lung 91.7% | A549/ATCC NSCLC 97.1% | 786-0 renal 68.5% | COLO 205 colon 127%

CN1CCN(Cc2ccc(NC(=O)c3cncc(C#Cc4c(N)ncc5ccc(C#N)cc45)c3)cc2C(F)(F)F)CC1
active: NCI-H226 lung 3.8% | NCI-H322M lung -29.2% | NCI-H460 lung -73.8% | NCI-H522 lung -53.7% | A549/ATCC NSCLC -65.6% | 786-0 renal -59.6%
inactive: NCI-H23 lung 47% | HOP-62 NSCLC 58.4% | HOP-92 NSCLC 13.9% | COLO 205 colon 21.2%

COc1ccc(C/C(C)=C(\c2ccc(Cl)cc2)c2ccc(OCCN3CCCCCC3)cc2)cc1
inactive: NCI-H23 lung 78.8% | NCI-H226 lung 86.1% | NCI-H322M lung 86.8% | HOP-62 NSCLC 97.4% | NCI-H460 lung 70.4% | HOP-92 NSCLC 71.2% | NCI-H522 lung 73.5% | A549/ATCC NSCLC 87.9% | 786-0 renal 86.3% | COLO 205 colon 65.2%

C=C1CC[C@@H]2[C@](C)(COC(C)=O)[C@H](OC(C)=O)CC[C@@]2(C)[C@@H]1CC(Nc1ccc(S(=O)(=O)Nc2ccc(Cl)nn2)cc1)C1=CCOC1=O (stereo not given in full)
inactive: NCI-H23 lung 58.2% | NCI-H322M lung 57% | HOP-62 NSCLC 47.9% | NCI-H460 lung 14.5% | HOP-92 NSCLC 69.8% | A549/ATCC NSCLC 61.6% | 786-0 renal 58.8% | COLO 205 colon 18%
active: NCI-H226 lung -10% | NCI-H522 lung -34.5%

O=S(=O)(Nc1ccc(Cl)cc1Cl)c1ccc(-c2cnc(C3CC3)o2)cc1
inactive: NCI-H23 lung 28.2% | NCI-H226 lung 59% | NCI-H322M lung 36.5% | HOP-62 NSCLC 31.5% | NCI-H460 lung 12.7% | HOP-92 NSCLC 51.2% | A549/ATCC NSCLC 26.5% | 786-0 renal 41.4%
active: NCI-H522 lung -1.33% | COLO 205 colon 4.78%

COc1cc(C2CC(=O)c3c(C)nn(-c4nc5ccccc5[nH]4)c3C2)cc(OC)c1OC (stereo not given)
inactive: NCI-H23 lung 86% | NCI-H226 lung 65.9% | NCI-H322M lung 67.8% | HOP-62 NSCLC 32.3% | NCI-H460 lung 73.7% | NCI-H522 lung 31.6% | A549/ATCC NSCLC 59.5% | 786-0 renal 23.8% | COLO 205 colon 126%
active: HOP-92 NSCLC -3.61%

Cn1c(=O)c2c(ncn2CC[N+](C)(C)C)n(C)c1=O
inactive: NCI-H23 lung 99.9% | NCI-H226 lung 93.2% | NCI-H322M lung 101% | HOP-62 NSCLC 92% | NCI-H460 lung 109% | HOP-92 NSCLC 110% | NCI-H522 lung 80.7% | A549/ATCC NSCLC 91.7% | 786-0 renal 108% | COLO 205 colon 103%

CC1(C)CC(C(=O)OCCCCCCCCCCC[P+](c2ccccc2)(c2ccccc2)c2ccccc2)C(C)(C)N1O (stereo not given)
active: NCI-H23 lung -61.1% | NCI-H226 lung -65.6% | NCI-H322M lung -20.6% | HOP-62 NSCLC -45.5% | NCI-H460 lung -79.8% | HOP-92 NSCLC -68.8% | NCI-H522 lung -29.4% | A549/ATCC NSCLC -42.6% | 786-0 renal -75.4% | COLO 205 colon -79.9%

CCC(=O)Oc1ccc(/C(=C(\C)c2ccccc2)c2ccc(OCCN(CC)CC)cc2)cc1
inactive: NCI-H23 lung 89.1% | NCI-H226 lung 95.8% | NCI-H322M lung 96.2% | HOP-62 NSCLC 95.3% | NCI-H460 lung 80.9% | HOP-92 NSCLC 61% | NCI-H522 lung 73.5% | A549/ATCC NSCLC 84.9% | 786-0 renal 70.1% | COLO 205 colon 74.6%

O=C(O)c1ccc2c(c1Sc1ccccc1)C(=O)c1ccccc1C2=O
inactive: NCI-H23 lung 91.1% | NCI-H226 lung 92.6% | NCI-H322M lung 82.2% | HOP-62 NSCLC 91.8% | NCI-H460 lung 100% | HOP-92 NSCLC 76.7% | NCI-H522 lung 120% | A549/ATCC NSCLC 96.8% | 786-0 renal 106% | COLO 205 colon 112%

COc1cc(-c2nc3ccccc3s2)ccc1NC(=O)COc1ccc(Cl)cc1
active: HOP-92 NSCLC 8.1%
inactive: NCI-H23 lung 38.3% | NCI-H226 lung 60% | NCI-H322M lung 71% | HOP-62 NSCLC 29.1% | NCI-H460 lung 13.4% | NCI-H522 lung 38.6% | A549/ATCC NSCLC 49.2% | 786-0 renal 16.8% | COLO 205 colon 52.8%

COc1cnc2c(c1)C(=O)c1c-2n(CCCBr)c(=O)c2cc([N+](=O)[O-])ccc12
active: NCI-H23 lung -5.87% | NCI-H226 lung -1.66% | HOP-62 NSCLC 3.86% | NCI-H460 lung 2.4% | NCI-H522 lung -18.4% | A549/ATCC NSCLC 2.68% | 786-0 renal 5.26% | COLO 205 colon -26.2%
inactive: NCI-H322M lung 15.5% | HOP-92 NSCLC 26.5%

CC[C@H](Nc1cc(C)nc(N)n1)c1nc2cccc(NCc3ccc(C(=O)NO)cc3)c2c(=O)n1-c1ccccc1
inactive: NCI-H226 lung 64.7% | NCI-H322M lung 47.7% | HOP-62 NSCLC 34.5% | NCI-H460 lung 30.1% | A549/ATCC NSCLC 60.1% | 786-0 renal 44.1%
active: NCI-H23 lung -6.84% | HOP-92 NSCLC -3.07% | NCI-H522 lung -63.7% | COLO 205 colon -51.8%

CN(C)CCOc1ccc(-c2nc3ccc(-c4nc5ccc(N6CCN(C)CC6)cc5[nH]4)cc3[nH]2)cc1
inactive: NCI-H23 lung 76.9% | NCI-H226 lung 28.7% | NCI-H322M lung 77.8% | HOP-62 NSCLC 69.9% | NCI-H460 lung 56% | HOP-92 NSCLC 61.7% | NCI-H522 lung 59.9% | A549/ATCC NSCLC 64.4% | 786-0 renal 86.4% | COLO 205 colon 44.5%

CC(C)(C)c1nn(-c2ccccc2)c2c1CC1(CN2Cc2ccc3c(c2)OCO3)C(=O)c2ccccc2C1=O
inactive: NCI-H23 lung 106% | NCI-H226 lung 110% | NCI-H322M lung 107% | HOP-62 NSCLC 97.3% | NCI-H460 lung 112% | HOP-92 NSCLC 97.2% | NCI-H522 lung 141% | A549/ATCC NSCLC 79.4% | 786-0 renal 98.4% | COLO 205 colon 108%

CN1CCCCC1CCN1c2ccccc2Sc2ccc(Br)cc21 (stereo not given)
inactive: NCI-H23 lung 77.4% | NCI-H226 lung 89.9% | NCI-H322M lung 59.1% | HOP-62 NSCLC 85.7% | NCI-H460 lung 64.9% | HOP-92 NSCLC 45.5% | NCI-H522 lung 62.9% | A549/ATCC NSCLC 67.5% | 786-0 renal 55% | COLO 205 colon 51.5%

COc1cc2nc3cc([N+](=O)[O-])ccc3c(NCCCNCC(C)(C)O)c2cc1OC
active: NCI-H23 lung -47.4% | NCI-H226 lung -37.6% | NCI-H322M lung -24.8% | HOP-62 NSCLC -53.3% | NCI-H460 lung -48.5% | HOP-92 NSCLC -53.9% | NCI-H522 lung -56.7% | A549/ATCC NSCLC -30.9% | 786-0 renal -61.6% | COLO 205 colon -81.2%

CCN(CC)CCCC(C)NCCCNc1cccc2cccnc12 (stereo not given)
inactive: NCI-H23 lung 92.8% | NCI-H226 lung 93.5% | NCI-H322M lung 79.1% | HOP-62 NSCLC 82.6% | NCI-H460 lung 101% | HOP-92 NSCLC 92.5% | NCI-H522 lung 103% | A549/ATCC NSCLC 106% | 786-0 renal 109% | COLO 205 colon 91.7%

CC[C@H](CO)Nc1nc(NCc2ccccc2)n2ncc(C(C)C)c2n1
active: HOP-62 NSCLC 3.3% | NCI-H460 lung 5.04% | HOP-92 NSCLC -8.83% | NCI-H522 lung 1.9% | 786-0 renal -2.74% | COLO 205 colon -27%
inactive: NCI-H23 lung 13.3% | NCI-H226 lung 10.3% | NCI-H322M lung 14.8% | A549/ATCC NSCLC 19.7%

COc1ncc(-c2ccc3ncnc(Nc4cccc(Cl)c4)c3c2)cc1NS(C)(=O)=O
active: NCI-H322M lung -6.97% | HOP-92 NSCLC -14.7%
inactive: NCI-H23 lung 37.4% | NCI-H226 lung 47.2% | HOP-62 NSCLC 56.6% | NCI-H460 lung 28.3% | NCI-H522 lung 33.3% | A549/ATCC NSCLC 15.8% | 786-0 renal 46.2% | COLO 205 colon 41.5%

O=C(CCCN1CCOCC1)Nc1ccc(Cn2nnc3c2C(=O)c2nnn(Cc4ccc(NC(=O)CCCN5CCOCC5)cc4)c2C3=O)cc1
inactive: NCI-H226 lung 97.8% | NCI-H322M lung 21% | HOP-62 NSCLC 73.9% | NCI-H460 lung 22.4% | A549/ATCC NSCLC 83.8% | 786-0 renal 101%
active: NCI-H23 lung -6.94% | HOP-92 NSCLC -20.9% | NCI-H522 lung -34.9% | COLO 205 colon -70.5%

COc1c(C2CC(=O)Nc3c2cnn3Cc2ccco2)cc2c(c1OC)OCO2 (stereo not given)
active: NCI-H460 lung 2.88% | NCI-H522 lung -2.1% | COLO 205 colon -49.1%
inactive: NCI-H23 lung 29.9% | NCI-H226 lung 44.7% | NCI-H322M lung 55.4% | HOP-62 NSCLC 12.2% | HOP-92 NSCLC 48.9% | A549/ATCC NSCLC 27.6% | 786-0 renal 35.4%

COC1C/C(=N\O)C2OC(c3ccccc3)OCC2O1 (stereo not given)
inactive: NCI-H23 lung 101% | NCI-H226 lung 103% | NCI-H322M lung 99.9% | HOP-62 NSCLC 114% | NCI-H460 lung 112% | HOP-92 NSCLC 90.7% | NCI-H522 lung 97.3% | A549/ATCC NSCLC 88.3% | 786-0 renal 104% | COLO 205 colon 107%

Cc1cc(Cl)ccc1Nc1nc(C(F)(F)F)ccc1C(=O)N/N=C/c1ccc(F)cc1
inactive: NCI-H23 lung 16.4% | NCI-H226 lung 22.9% | A549/ATCC NSCLC 16.5% | COLO 205 colon 13.9%
active: NCI-H322M lung 9.9% | HOP-62 NSCLC 5.92% | NCI-H460 lung 2.29% | HOP-92 NSCLC -18.1% | NCI-H522 lung -9.21% | 786-0 renal -50.7%

Nc1ccc(Nc2nccc(-c3ccc4ccccc4c3)n2)cc1
inactive: NCI-H23 lung 41.2% | NCI-H226 lung 64% | NCI-H322M lung 64.5% | HOP-62 NSCLC 44.2% | NCI-H460 lung 17.8% | HOP-92 NSCLC 65.1% | NCI-H522 lung 27.6% | A549/ATCC NSCLC 25.5% | 786-0 renal 58.7% | COLO 205 colon 49.4%

Cn1cc(-c2nc(-c3c[nH]c4ccccc34)cs2)c2cccnc21
inactive: NCI-H23 lung 49.6% | NCI-H226 lung 65.9% | NCI-H322M lung 58.9% | HOP-62 NSCLC 33.3% | NCI-H460 lung 16.8% | HOP-92 NSCLC 30.4% | A549/ATCC NSCLC 34.2% | 786-0 renal 64.9%
active: NCI-H522 lung -3.47% | COLO 205 colon -2.81%

CCCCCCCCCCCCS(=O)CC(C)O (stereo not given)
inactive: NCI-H23 lung 115% | NCI-H226 lung 110% | NCI-H322M lung 119% | HOP-62 NSCLC 96.1% | NCI-H460 lung 111% | HOP-92 NSCLC 90.2% | NCI-H522 lung 95.3% | A549/ATCC NSCLC 93% | 786-0 renal 102% | COLO 205 colon 110%
